Counter-ions that a name gives are not always drawn.
How the values were obtained:
HCC1937 = test: relative cell viability, compound + erastin, vs DMSO (fraction of DMSO control); higher = less growth inhibition; settings: 72 h
MDA-MB-231 = test: as above; settings: 72 h
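Also: viability read by CCK-8 kit in 96-well plates, part of a combination screen pairing lipid-metabolism-targeting compounds with erastin.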

Compound: CC1CC(OC(=O)C(O)c2ccccc2)CC(C)(C)C1 (stereo unspecified) [Cyclandelate] + CCOc1ccccc1-n1c(C(C)N2CCN(C(=O)COc3ccc(Cl)cc3)CC2)nc2ccccc2c1=O [erastin]
- relative cell viability (HCC1937): 0.828
- relative cell viability (MDA-MB-231): 0.606

Compound: Oc1ccc(/C=C/c2cc(O)cc(O)c2)cc1 [Resveratrol] + CCOc1ccccc1-n1c(C(C)N2CCN(C(=O)COc3ccc(Cl)cc3)CC2)nc2ccccc2c1=O [erastin]
- relative cell viability (HCC1937): 0.635
- relative cell viability (MDA-MB-231): 0.853

Compound: CCc1c(C(=O)C(N)=O)c2c(OCC(=O)O)cccc2n1Cc1ccccc1 [Varespladib] + CCOc1ccccc1-n1c(C(C)N2CCN(C(=O)COc3ccc(Cl)cc3)CC2)nc2ccccc2c1=O [erastin]
- relative cell viability (HCC1937): 0.547
- relative cell viability (MDA-MB-231): 0.652

Compound: CN(C)C(=N)NC(=N)N [Metformin] + CCOc1ccccc1-n1c(C(C)N2CCN(C(=O)COc3ccc(Cl)cc3)CC2)nc2ccccc2c1=O [erastin]
- relative cell viability (HCC1937): 0.63
- relative cell viability (MDA-MB-231): 0.546

Compound: CC(O)(CC(=O)O)CC(=O)O [Meglutol] + CCOc1ccccc1-n1c(C(C)N2CCN(C(=O)COc3ccc(Cl)cc3)CC2)nc2ccccc2c1=O [erastin]
- relative cell viability (HCC1937): 0.708
- relative cell viability (MDA-MB-231): 0.67

Compound: COc1cc(C(C)=O)ccc1O [Acetovanillone] + CCOc1ccccc1-n1c(C(C)N2CCN(C(=O)COc3ccc(Cl)cc3)CC2)nc2ccccc2c1=O [erastin]
- relative cell viability (HCC1937): 0.508
- relative cell viability (MDA-MB-231): 0.666

Compound: Cc1cnc(C(=O)NCCc2ccc(S(=O)(=O)NC(=O)NC3CCCCC3)cc2)cn1 [Glipizide] + CCOc1ccccc1-n1c(C(C)N2CCN(C(=O)COc3ccc(Cl)cc3)CC2)nc2ccccc2c1=O [erastin]
- relative cell viability (HCC1937): 0.732
- relative cell viability (MDA-MB-231): 0.843

Compound: CN(C)C(=O)Nc1cccc(-c2ccc(N(C)C)cc2)c1 [Atglistatin] + CCOc1ccccc1-n1c(C(C)N2CCN(C(=O)COc3ccc(Cl)cc3)CC2)nc2ccccc2c1=O [erastin]
- relative cell viability (HCC1937): 0.438
- relative cell viability (MDA-MB-231): 1.06

Compound: CC1=C[C@]2(O)O[C@@]3(CC2=C(C)C)[C@@H](C)CC[C@@H]13 [Curcumenol] + CCOc1ccccc1-n1c(C(C)N2CCN(C(=O)COc3ccc(Cl)cc3)CC2)nc2ccccc2c1=O [erastin]
- relative cell viability (HCC1937): 0.55
- relative cell viability (MDA-MB-231): 0.639

Compound: O=S(=O)(O)c1ccc2cc(N=Nc3cc(S(=O)(=O)O)c4cccnc4c3O)ccc2c1 + CCOc1ccccc1-n1c(C(C)N2CCN(C(=O)COc3ccc(Cl)cc3)CC2)nc2ccccc2c1=O [erastin]
- relative cell viability (HCC1937): 0.741
- relative cell viability (MDA-MB-231): 0.595

Compound: O=S(=O)(Nc1ccc(C(O)(C(F)(F)F)C(F)(F)F)cc1)c1cccs1 + CCOc1ccccc1-n1c(C(C)N2CCN(C(=O)COc3ccc(Cl)cc3)CC2)nc2ccccc2c1=O [erastin]
- relative cell viability (HCC1937): 0.652
- relative cell viability (MDA-MB-231): 0.568

Compound: c1ccc([C@H]2CN3CCSC3=N2)cc1 [Levamisole hydrochloride] + CCOc1ccccc1-n1c(C(C)N2CCN(C(=O)COc3ccc(Cl)cc3)CC2)nc2ccccc2c1=O [erastin]
- relative cell viability (HCC1937): 0.768
- relative cell viability (MDA-MB-231): 0.779

Compound: C[C@@H]1C(=O)O[C@H]2[C@H](O)[C@@]34O[C@@H]5OC(=O)[C@H](O)[C@@]56[C@H](C(C)(C)C)[C@H](O)C(OC3=O)[C@]64[C@@]12O (stereo partly specified) [Ginkgolide C] + CCOc1ccccc1-n1c(C(C)N2CCN(C(=O)COc3ccc(Cl)cc3)CC2)nc2ccccc2c1=O [erastin]
- relative cell viability (HCC1937): 0.697
- relative cell viability (MDA-MB-231): 0.747

Compound: CC(C)(Oc1ccc(CCNC(=O)c2ccc(Cl)cc2)cc1)C(=O)O [Bezafibrate] + CCOc1ccccc1-n1c(C(C)N2CCN(C(=O)COc3ccc(Cl)cc3)CC2)nc2ccccc2c1=O [erastin]
- relative cell viability (HCC1937): 0.736
- relative cell viability (MDA-MB-231): 0.937

Compound: CC(=O)Nc1nc(C)c(S(=O)(=O)Nc2ccc(C(O)(C(F)(F)F)C(F)(F)F)cc2)s1 + CCOc1ccccc1-n1c(C(C)N2CCN(C(=O)COc3ccc(Cl)cc3)CC2)nc2ccccc2c1=O [erastin]
- relative cell viability (HCC1937): 0.956
- relative cell viability (MDA-MB-231): 1.1

Compound: Nc1ccc(C(=O)O)c(O)c1 [Aminopar] + CCOc1ccccc1-n1c(C(C)N2CCN(C(=O)COc3ccc(Cl)cc3)CC2)nc2ccccc2c1=O [erastin]
- relative cell viability (HCC1937): 0.773
- relative cell viability (MDA-MB-231): 0.664

Compound: CC(C)(O)[C@@H]1Cc2cc3ccc(=O)oc3cc2O1 [marmesin] + CCOc1ccccc1-n1c(C(C)N2CCN(C(=O)COc3ccc(Cl)cc3)CC2)nc2ccccc2c1=O [erastin]
- relative cell viability (HCC1937): 0.645
- relative cell viability (MDA-MB-231): 0.646

Compound: CCCC[S+]([O-])c1sc2nc(-c3cccs3)cc(-c3ccccc3)c2c1N (stereo unspecified) + CCOc1ccccc1-n1c(C(C)N2CCN(C(=O)COc3ccc(Cl)cc3)CC2)nc2ccccc2c1=O [erastin]
- relative cell viability (HCC1937): 0.72
- relative cell viability (MDA-MB-231): 0.715

Compound: N=C(N)NC(=N)NCCc1ccccc1 [Phenformin hydrochloride] + CCOc1ccccc1-n1c(C(C)N2CCN(C(=O)COc3ccc(Cl)cc3)CC2)nc2ccccc2c1=O [erastin]
- relative cell viability (HCC1937): 0.756
- relative cell viability (MDA-MB-231): 0.999

Compound: Cc1coc2c1C(=O)C(=O)c1c-2ccc2c(C)cccc12 [Tanshinone I] + CCOc1ccccc1-n1c(C(C)N2CCN(C(=O)COc3ccc(Cl)cc3)CC2)nc2ccccc2c1=O [erastin]
- relative cell viability (HCC1937): 0.226
- relative cell viability (MDA-MB-231): 0.396

Compound: COP(=O)(OC)OC(c1ccc(Cl)cc1)P(=O)(OC)OC (stereo unspecified) [Mifobate] + CCOc1ccccc1-n1c(C(C)N2CCN(C(=O)COc3ccc(Cl)cc3)CC2)nc2ccccc2c1=O [erastin]
- relative cell viability (HCC1937): 0.875
- relative cell viability (MDA-MB-231): 1.06

Compound: O=C(Nc1cccnn1)N1CCC(=Cc2cccc(Oc3ccc(C(F)(F)F)cn3)c2)CC1 + CCOc1ccccc1-n1c(C(C)N2CCN(C(=O)COc3ccc(Cl)cc3)CC2)nc2ccccc2c1=O [erastin]
- relative cell viability (HCC1937): 0.667
- relative cell viability (MDA-MB-231): 0.554

Compound: CC(C)Cc1ccc([C@H](C)C(=O)O)cc1 [Dexibuprofen] + CCOc1ccccc1-n1c(C(C)N2CCN(C(=O)COc3ccc(Cl)cc3)CC2)nc2ccccc2c1=O [erastin]
- relative cell viability (HCC1937): 0.901
- relative cell viability (MDA-MB-231): 0.642

Compound: CCCCCCCCCc1ccc(B(O)O)cc1 [4-Nonylphenylboronic acid] + CCOc1ccccc1-n1c(C(C)N2CCN(C(=O)COc3ccc(Cl)cc3)CC2)nc2ccccc2c1=O [erastin]
- relative cell viability (HCC1937): 0.9
- relative cell viability (MDA-MB-231): 0.358

Compound: CCCCCCCCCCCCCCOc1ccc(C(=O)OCC(=O)N(C)CC(=O)OCC)o1 [Olumacostat Glasaretil] + CCOc1ccccc1-n1c(C(C)N2CCN(C(=O)COc3ccc(Cl)cc3)CC2)nc2ccccc2c1=O [erastin]
- relative cell viability (HCC1937): 0.549
- relative cell viability (MDA-MB-231): 0.477

Compound: OC[C@H]1O[C@@H](Oc2cc(O)cc(/C=C/c3ccc(O)cc3)c2)[C@H](O)[C@@H](O)[C@@H]1O [Polydatin] + CCOc1ccccc1-n1c(C(C)N2CCN(C(=O)COc3ccc(Cl)cc3)CC2)nc2ccccc2c1=O [erastin]
- relative cell viability (HCC1937): 0.78
- relative cell viability (MDA-MB-231): 0.601

Compound: O=C(NNc1ccccc1)c1ccncc1 [PluriSln 1] + CCOc1ccccc1-n1c(C(C)N2CCN(C(=O)COc3ccc(Cl)cc3)CC2)nc2ccccc2c1=O [erastin]
- relative cell viability (HCC1937): 0.518
- relative cell viability (MDA-MB-231): 0.696

Compound: COc1cc(N2CCN(C)CC2)ccc1Nc1ncc2c(n1)N(C)c1ccccc1C(=O)N2 + CCOc1ccccc1-n1c(C(C)N2CCN(C(=O)COc3ccc(Cl)cc3)CC2)nc2ccccc2c1=O [erastin]
- relative cell viability (HCC1937): 0.365
- relative cell viability (MDA-MB-231): 0.788

Compound: Cc1cc(C)c(S(=O)(=O)N(CCc2cccc(Br)c2)Cc2ccc(-c3cccc(S(C)(=O)=O)c3)cc2)c(C)c1 + CCOc1ccccc1-n1c(C(C)N2CCN(C(=O)COc3ccc(Cl)cc3)CC2)nc2ccccc2c1=O [erastin]
- relative cell viability (HCC1937): 0.537
- relative cell viability (MDA-MB-231): 0.777

Compound: O=C1C(SCCO)=C(SCCO)C(=O)c2ccccc21 + CCOc1ccccc1-n1c(C(C)N2CCN(C(=O)COc3ccc(Cl)cc3)CC2)nc2ccccc2c1=O [erastin]
- relative cell viability (HCC1937): 0.575
- relative cell viability (MDA-MB-231): 0.851

Compound: O=S(=O)(c1ccccc1)N(CC(F)(F)F)c1ccc(C(O)(C(F)(F)F)C(F)(F)F)cc1 + CCOc1ccccc1-n1c(C(C)N2CCN(C(=O)COc3ccc(Cl)cc3)CC2)nc2ccccc2c1=O [erastin]
- relative cell viability (HCC1937): 0.835
- relative cell viability (MDA-MB-231): 0.45

Compound: Cc1c(C(=O)NN2CCCCC2)nn(-c2ccc(Cl)cc2Cl)c1-c1ccc(Cl)cc1 [Rimonabant] + CCOc1ccccc1-n1c(C(C)N2CCN(C(=O)COc3ccc(Cl)cc3)CC2)nc2ccccc2c1=O [erastin]
- relative cell viability (HCC1937): 0.581
- relative cell viability (MDA-MB-231): 0.273

Compound: CC(C)(C)c1ccc(-c2nc3ccccc3[nH]2)cc1 + CCOc1ccccc1-n1c(C(C)N2CCN(C(=O)COc3ccc(Cl)cc3)CC2)nc2ccccc2c1=O [erastin]
- relative cell viability (HCC1937): 0.225
- relative cell viability (MDA-MB-231): 0.295

Compound: CCCc1c(OCCCOc2ccc(OCC(=O)O)cc2)ccc(C(C)=O)c1O + CCOc1ccccc1-n1c(C(C)N2CCN(C(=O)COc3ccc(Cl)cc3)CC2)nc2ccccc2c1=O [erastin]
- relative cell viability (HCC1937): 0.752
- relative cell viability (MDA-MB-231): 0.833

Compound: CCN(CC)CCCC(C)Nc1c2ccc(Cl)cc2nc2ccc(OC)cc12 (stereo unspecified) [Quinacrine dihydrochloride] + CCOc1ccccc1-n1c(C(C)N2CCN(C(=O)COc3ccc(Cl)cc3)CC2)nc2ccccc2c1=O [erastin]
- relative cell viability (HCC1937): 0.164
- relative cell viability (MDA-MB-231): 0.299

Compound: CNC(=O)c1cccc(NC(=O)N2CCC(Oc3ccccc3Cl)CC2)c1 + CCOc1ccccc1-n1c(C(C)N2CCN(C(=O)COc3ccc(Cl)cc3)CC2)nc2ccccc2c1=O [erastin]
- relative cell viability (HCC1937): 0.566
- relative cell viability (MDA-MB-231): 0.523

Compound: O=C(Nc1ccncc1)c1cc([N+](=O)[O-])ccc1Cl + CCOc1ccccc1-n1c(C(C)N2CCN(C(=O)COc3ccc(Cl)cc3)CC2)nc2ccccc2c1=O [erastin]
- relative cell viability (HCC1937): 0.47
- relative cell viability (MDA-MB-231): 0.726

Compound: CCCCCCCCCCCCCCOc1ccc(C(=O)O)o1 + CCOc1ccccc1-n1c(C(C)N2CCN(C(=O)COc3ccc(Cl)cc3)CC2)nc2ccccc2c1=O [erastin]
- relative cell viability (HCC1937): 0.56
- relative cell viability (MDA-MB-231): 0.696

— the supplement of paper PMC9492666
